Targets with a hit are over-represented here; the source holds about 8,800 in all. About 0.5% of all pairs of compound and target were hits.

Chain of UniProt Q9UL25 (Q9UL25 whole entry, looked up): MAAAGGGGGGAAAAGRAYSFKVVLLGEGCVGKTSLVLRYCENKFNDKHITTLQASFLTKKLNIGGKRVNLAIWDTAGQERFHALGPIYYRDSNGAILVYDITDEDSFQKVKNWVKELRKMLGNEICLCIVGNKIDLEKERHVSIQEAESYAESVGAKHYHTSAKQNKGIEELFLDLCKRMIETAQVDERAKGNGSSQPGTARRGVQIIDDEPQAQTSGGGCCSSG
Chain of UniProt Q4ADV7 (Q4ADV7 whole entry, looked up): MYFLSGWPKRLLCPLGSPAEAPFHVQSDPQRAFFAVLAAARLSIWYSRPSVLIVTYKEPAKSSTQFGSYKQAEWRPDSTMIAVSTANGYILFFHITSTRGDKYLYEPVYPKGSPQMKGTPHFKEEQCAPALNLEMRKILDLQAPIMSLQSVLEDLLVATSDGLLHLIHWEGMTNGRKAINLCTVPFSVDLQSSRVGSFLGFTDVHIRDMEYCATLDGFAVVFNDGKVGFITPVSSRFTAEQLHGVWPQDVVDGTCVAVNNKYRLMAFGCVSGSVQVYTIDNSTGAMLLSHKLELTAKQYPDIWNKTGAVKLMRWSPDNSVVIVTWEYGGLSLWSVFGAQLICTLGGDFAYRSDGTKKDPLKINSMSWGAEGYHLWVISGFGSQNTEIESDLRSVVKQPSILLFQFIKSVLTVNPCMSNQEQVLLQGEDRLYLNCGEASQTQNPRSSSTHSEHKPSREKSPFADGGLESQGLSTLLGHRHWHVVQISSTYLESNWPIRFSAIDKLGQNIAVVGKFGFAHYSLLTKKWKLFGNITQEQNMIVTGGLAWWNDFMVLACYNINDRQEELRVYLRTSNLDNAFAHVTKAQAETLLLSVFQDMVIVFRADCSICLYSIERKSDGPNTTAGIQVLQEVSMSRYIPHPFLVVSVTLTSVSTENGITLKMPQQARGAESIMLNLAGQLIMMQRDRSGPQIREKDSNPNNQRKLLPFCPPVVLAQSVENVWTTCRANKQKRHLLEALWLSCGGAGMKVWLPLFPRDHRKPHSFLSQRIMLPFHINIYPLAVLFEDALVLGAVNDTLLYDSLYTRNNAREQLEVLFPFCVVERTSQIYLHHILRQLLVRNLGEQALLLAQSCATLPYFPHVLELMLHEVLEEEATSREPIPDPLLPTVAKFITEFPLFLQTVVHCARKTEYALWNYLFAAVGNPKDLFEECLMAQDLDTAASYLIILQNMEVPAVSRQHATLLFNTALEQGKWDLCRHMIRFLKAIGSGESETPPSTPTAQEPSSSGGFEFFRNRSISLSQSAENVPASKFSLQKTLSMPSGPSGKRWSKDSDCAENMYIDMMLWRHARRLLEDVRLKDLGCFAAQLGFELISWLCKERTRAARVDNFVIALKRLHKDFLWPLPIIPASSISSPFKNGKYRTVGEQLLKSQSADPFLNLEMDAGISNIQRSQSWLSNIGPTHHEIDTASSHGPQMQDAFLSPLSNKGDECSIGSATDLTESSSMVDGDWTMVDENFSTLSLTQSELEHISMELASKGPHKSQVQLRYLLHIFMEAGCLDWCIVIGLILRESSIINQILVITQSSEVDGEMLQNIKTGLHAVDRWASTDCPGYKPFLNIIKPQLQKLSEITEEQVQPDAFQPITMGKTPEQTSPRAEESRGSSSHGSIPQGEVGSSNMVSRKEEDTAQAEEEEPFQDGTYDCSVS
Chain of UniProt Q9BTD8 (Q9BTD8 whole entry, looked up): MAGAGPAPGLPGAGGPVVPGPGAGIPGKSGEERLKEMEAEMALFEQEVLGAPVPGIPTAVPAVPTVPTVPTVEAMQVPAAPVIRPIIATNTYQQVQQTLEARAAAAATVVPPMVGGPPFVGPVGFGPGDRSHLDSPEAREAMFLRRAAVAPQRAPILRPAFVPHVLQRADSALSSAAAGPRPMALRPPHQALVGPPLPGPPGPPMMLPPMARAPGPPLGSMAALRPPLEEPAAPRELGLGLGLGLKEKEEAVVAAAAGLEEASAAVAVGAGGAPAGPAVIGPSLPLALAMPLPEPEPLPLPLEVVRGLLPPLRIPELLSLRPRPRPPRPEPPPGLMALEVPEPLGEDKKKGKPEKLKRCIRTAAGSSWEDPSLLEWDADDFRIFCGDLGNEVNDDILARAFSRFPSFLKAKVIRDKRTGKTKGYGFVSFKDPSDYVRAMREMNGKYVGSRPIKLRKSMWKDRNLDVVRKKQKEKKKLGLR
Chain of UniProt Q9UQR0 (Q9UQR0 whole entry, looked up): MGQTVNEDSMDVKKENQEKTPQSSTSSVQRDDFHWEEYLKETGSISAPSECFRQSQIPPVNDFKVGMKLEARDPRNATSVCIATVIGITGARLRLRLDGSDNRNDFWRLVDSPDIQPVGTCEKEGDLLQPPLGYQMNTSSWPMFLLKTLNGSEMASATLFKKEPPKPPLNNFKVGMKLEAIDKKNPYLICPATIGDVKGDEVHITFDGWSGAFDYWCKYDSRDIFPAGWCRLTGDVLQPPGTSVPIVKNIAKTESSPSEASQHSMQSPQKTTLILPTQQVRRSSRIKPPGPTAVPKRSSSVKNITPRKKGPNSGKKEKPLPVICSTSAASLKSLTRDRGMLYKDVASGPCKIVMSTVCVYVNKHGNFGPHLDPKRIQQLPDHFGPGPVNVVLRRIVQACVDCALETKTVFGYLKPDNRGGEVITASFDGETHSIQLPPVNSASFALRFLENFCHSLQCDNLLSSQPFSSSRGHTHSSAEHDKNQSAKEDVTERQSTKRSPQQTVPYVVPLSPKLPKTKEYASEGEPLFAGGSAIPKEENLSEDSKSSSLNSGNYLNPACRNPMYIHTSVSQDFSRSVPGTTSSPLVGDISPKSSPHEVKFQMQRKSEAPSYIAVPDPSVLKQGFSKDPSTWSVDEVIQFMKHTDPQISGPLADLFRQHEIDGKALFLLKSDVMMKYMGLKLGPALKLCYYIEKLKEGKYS
Chain of UniProt Q8NBX0 (Q8NBX0 whole entry, looked up): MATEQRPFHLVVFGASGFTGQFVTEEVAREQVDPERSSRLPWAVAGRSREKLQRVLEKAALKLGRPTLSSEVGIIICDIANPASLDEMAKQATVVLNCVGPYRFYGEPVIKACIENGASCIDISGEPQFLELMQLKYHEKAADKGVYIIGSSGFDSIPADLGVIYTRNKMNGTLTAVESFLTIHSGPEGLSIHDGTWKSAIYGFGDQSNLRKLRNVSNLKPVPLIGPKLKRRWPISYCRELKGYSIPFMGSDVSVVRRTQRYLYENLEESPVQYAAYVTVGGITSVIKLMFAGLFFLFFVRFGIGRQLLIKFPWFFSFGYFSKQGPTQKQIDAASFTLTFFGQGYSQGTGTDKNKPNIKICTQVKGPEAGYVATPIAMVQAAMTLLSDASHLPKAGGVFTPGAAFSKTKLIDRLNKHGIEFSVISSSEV
Chain of UniProt Q05823 (Q05823 whole entry, looked up): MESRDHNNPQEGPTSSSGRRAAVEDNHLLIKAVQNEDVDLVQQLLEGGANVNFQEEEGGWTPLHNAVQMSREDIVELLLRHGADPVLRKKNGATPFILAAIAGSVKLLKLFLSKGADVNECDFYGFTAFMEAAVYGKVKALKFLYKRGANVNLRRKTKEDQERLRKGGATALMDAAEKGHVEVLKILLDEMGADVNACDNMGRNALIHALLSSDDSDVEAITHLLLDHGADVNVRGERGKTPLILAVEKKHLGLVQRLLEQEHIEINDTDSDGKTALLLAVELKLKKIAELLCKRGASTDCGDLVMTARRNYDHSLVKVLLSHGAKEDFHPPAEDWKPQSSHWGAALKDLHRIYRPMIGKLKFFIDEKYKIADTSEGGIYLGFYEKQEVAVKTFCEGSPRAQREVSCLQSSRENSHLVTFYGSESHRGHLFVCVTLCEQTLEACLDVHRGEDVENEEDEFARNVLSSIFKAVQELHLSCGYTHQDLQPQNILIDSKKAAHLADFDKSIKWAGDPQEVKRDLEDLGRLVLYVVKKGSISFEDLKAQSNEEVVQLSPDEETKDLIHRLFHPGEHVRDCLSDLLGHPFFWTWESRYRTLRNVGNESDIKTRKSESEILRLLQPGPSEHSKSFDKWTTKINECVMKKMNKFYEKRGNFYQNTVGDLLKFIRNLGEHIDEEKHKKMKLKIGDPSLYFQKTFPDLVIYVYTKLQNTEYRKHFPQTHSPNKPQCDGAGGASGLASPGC
Chain of UniProt P35241 (P35241 whole entry, looked up): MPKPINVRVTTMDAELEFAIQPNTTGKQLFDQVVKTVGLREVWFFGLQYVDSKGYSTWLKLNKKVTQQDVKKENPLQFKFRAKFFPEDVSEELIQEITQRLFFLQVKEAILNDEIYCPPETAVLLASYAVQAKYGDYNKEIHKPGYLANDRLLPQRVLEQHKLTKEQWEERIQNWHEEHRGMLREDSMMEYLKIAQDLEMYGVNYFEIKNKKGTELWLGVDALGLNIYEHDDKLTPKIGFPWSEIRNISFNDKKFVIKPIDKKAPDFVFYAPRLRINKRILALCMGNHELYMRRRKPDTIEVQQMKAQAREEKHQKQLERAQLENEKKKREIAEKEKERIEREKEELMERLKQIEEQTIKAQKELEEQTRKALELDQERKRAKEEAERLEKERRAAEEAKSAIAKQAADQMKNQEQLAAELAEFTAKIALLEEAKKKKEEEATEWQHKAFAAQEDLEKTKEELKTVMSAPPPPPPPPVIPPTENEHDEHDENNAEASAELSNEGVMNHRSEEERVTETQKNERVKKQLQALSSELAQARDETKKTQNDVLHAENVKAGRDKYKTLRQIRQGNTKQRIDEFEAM
Chain of UniProt O00767 (O00767 whole entry, looked up): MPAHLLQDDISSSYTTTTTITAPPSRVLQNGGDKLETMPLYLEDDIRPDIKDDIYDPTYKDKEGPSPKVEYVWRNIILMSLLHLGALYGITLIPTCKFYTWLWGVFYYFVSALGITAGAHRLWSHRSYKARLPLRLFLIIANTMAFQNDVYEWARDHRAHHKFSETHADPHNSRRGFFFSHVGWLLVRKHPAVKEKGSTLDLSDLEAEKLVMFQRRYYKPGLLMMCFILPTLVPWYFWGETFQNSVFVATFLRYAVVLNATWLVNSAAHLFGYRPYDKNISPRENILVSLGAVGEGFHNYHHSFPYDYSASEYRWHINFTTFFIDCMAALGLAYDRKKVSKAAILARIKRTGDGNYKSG

Compound in one assay: C1=CC2=NC=CN=C2C=C1/C=C/3\C(=O)NC(=O)S3
Description: log2 fold change, soluble protein after heating vs DMSO (PISA); higher = thermal stabilisation; K562 lysate, 10 uM; active = over 0.2 and 3.5 SD of the protein, either way, in both replicates (recomputed). In a few lines:
(§1)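 Thermal stability, expressed as log-two fold change relative to solvent controls, is given from duplicates. Crude K562 extract in PBS pH 7.4 with 1 mM MgCl2, at 1 mg/mL protein, was treated with 10 μM compound for 30 min and heated in aliquots for 3 min across 48°C-58°C. After pooling, adjustment to 0.5% NP-40 at 4°C and centrifugation at 21,000xg for 90 min, supernatant protein was measured by TMTpro 16plex LC-MS/MS with channel sums equalised.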
As to SCML2 (UniProt Q9UQR0), the log2 fold change was -0.046 (inactive).
As for SESN2 (UniProt P58004), the log2 fold change was 0.023 (inactive).
On to RAF1 isoform 2 (UniProt P04049), for which the log2 fold change is -0.113 (inactive).
RFC3 (UniProt P40938): the log2 fold change is 0.005 (inactive).
In the case of RPS4X (UniProt P62701), the log2 fold change was -0.018 (inactive).
Still for that read-out and setting: for SEC24D isoform 2 (UniProt O94855) the value was 0.032 (inactive); for SCCPDH (UniProt Q8NBX0), -0.243 (inactive).
With SEH1L isoform 1 (UniProt Q96EE3), the log2 fold change is 0.014 (inactive).
Regarding RTN4IP1 (UniProt Q8WWV3), the log2 fold change was -0.017 (inactive).
Turning to RPAP1 (UniProt Q9BWH6), the log2 fold change was 0.007 (inactive).
RIOK1 (UniProt Q9BRS2): the log2 fold change was 0.393 (active).
With REXO4 (UniProt Q9GZR2), the log2 fold change is -0.052 (inactive).
With RNF181 (UniProt Q9P0P0), the log2 fold change was -0.001 (inactive).
Regarding RBMX (UniProt P38159), the log2 fold change was 0.013 (inactive).
Same read-out and setting: for RIOK3 (UniProt O14730) the value was -0.011 (inactive); for RNASEH2B (UniProt Q5TBB1), -0.011 (inactive).
Same read-out and setting: for SCD (UniProt O00767) the value was -0.012 (inactive); for RBM42 (UniProt Q9BTD8), -0.018 (inactive).
Turning to RPL37A (UniProt P61513), the log2 fold change is -0.03 (inactive).
As for RPN2 (UniProt P04844), the log2 fold change was 0.021 (inactive).
For the target RRAGA (UniProt Q7L523), the log2 fold change was 0.118 (inactive).
With RIC1 (UniProt Q4ADV7), the log2 fold change was -0.176 (inactive).
Consider RNASEL (UniProt Q05823), for which the log2 fold change is 0.099 (inactive).
Turning to RECQL5 (UniProt O94762), the log2 fold change is 0.005 (inactive).
QRSL1 (UniProt Q9H0R6): the log2 fold change is -0.111 (inactive).
Take SBF1 isoform 4 (UniProt O95248): the log2 fold change is -0.005 (inactive).
On the same count and under the same terms, then RAP1B (UniProt P61224), with -0.031 (inactive).
On the same count and under the same terms, for RPS26P11 (UniProt Q5JNZ5) the value was 0.039 (inactive).
In the case of RPL8 (UniProt P62917), the log2 fold change is -0.026 (inactive).
On to RIPK1 (UniProt Q13546), for which the log2 fold change is -0.015 (inactive).
As to RDX (UniProt P35241), the log2 fold change is -0.032 (inactive).
As to RAB21 (UniProt Q9UL25), the log2 fold change is 0.02 (inactive).
With RBBP7 isoform 2 (UniProt Q16576), the log2 fold change is -0.013 (inactive).

Compound in the next assay: C1=CC=C(C=C1)C2=NC(=C(N2)C3=CC=NC=C3)C4=CC(=C(C=C4)Cl)O
The description is as above. In a few lines:
as §1
For SCML2 (UniProt Q9UQR0), the log2 fold change was 0 (inactive).
Consider SESN2 (UniProt P58004), for which the log2 fold change was -0.037 (inactive).
On the same count and under the same terms, then RAF1 isoform 2 (UniProt P04049), with -0.009 (inactive).
Turning to RFC3 (UniProt P40938), the log2 fold change is 0.005 (inactive).
On to RPS4X (UniProt P62701), for which the log2 fold change is -0.002 (inactive).
Regarding SEC24D isoform 2 (UniProt O94855), the log2 fold change was 0.022 (inactive).
Turning to SCCPDH (UniProt Q8NBX0), the log2 fold change is 0.052 (inactive).
In the case of SEH1L isoform 1 (UniProt Q96EE3), the log2 fold change was -0.015 (inactive).
Turning to RTN4IP1 (UniProt Q8WWV3), the log2 fold change is -0.003 (inactive).
As for RPAP1 (UniProt Q9BWH6), the log2 fold change was -0.028 (inactive).
Turning to RIOK1 (UniProt Q9BRS2), the log2 fold change was 0.128 (inactive).
For REXO4 (UniProt Q9GZR2), the log2 fold change was 0.027 (inactive).
Consider RNF181 (UniProt Q9P0P0), for which the log2 fold change is 0.022 (inactive).
For the target RBMX (UniProt P38159), the log2 fold change is 0.025 (inactive).
For the target RIOK3 (UniProt O14730), the log2 fold change is 0.023 (inactive).
The same measure, in the same setting: then RNASEH2B (UniProt Q5TBB1), with 0.009 (inactive); and SCD (UniProt O00767), with 0.009 (inactive); and RBM42 (UniProt Q9BTD8), with -0.009 (inactive).
Consider RPL37A (UniProt P61513), for which the log2 fold change is 0.03 (inactive).
As to RPN2 (UniProt P04844), the log2 fold change is 0 (inactive).
For the target RRAGA (UniProt Q7L523), the log2 fold change was -0.107 (inactive).
In the case of RIC1 (UniProt Q4ADV7), the log2 fold change is 0.044 (inactive).
On to RNASEL (UniProt Q05823), for which the log2 fold change is 0.009 (inactive).
For the target RECQL5 (UniProt O94762), the log2 fold change was -0.002 (inactive).
QRSL1 (UniProt Q9H0R6): the log2 fold change is 0.002 (inactive).
On to SBF1 isoform 4 (UniProt O95248), for which the log2 fold change was -0.027 (inactive).
On the same count and under the same terms, then RAP1B (UniProt P61224), with 0.006 (inactive); and RPS26P11 (UniProt Q5JNZ5), with 0.005 (inactive); and RPL8 (UniProt P62917), with 0.007 (inactive).
Same read-out and setting: for RIPK1 (UniProt Q13546) the value was 0.008 (inactive); for RDX (UniProt P35241), 0.018 (inactive); for RAB21 (UniProt Q9UL25), -0.028 (inactive).
As for RBBP7 isoform 2 (UniProt Q16576), the log2 fold change is -0.002 (inactive).

Compound in the next assay: C1=CC=C2C(=C1)C3=NNC4=CC=CC(=C43)C2=O
The assay is described as above. Put shortly:
as §1
Consider SCML2 (UniProt Q9UQR0), for which the log2 fold change was -0.028 (inactive).
Take SESN2 (UniProt P58004): the log2 fold change was -0.07 (inactive).
Consider RAF1 isoform 2 (UniProt P04049), for which the log2 fold change was 0.007 (inactive).
RFC3 (UniProt P40938): the log2 fold change was -0.027 (inactive).
On to RPS4X (UniProt P62701), for which the log2 fold change is -0.005 (inactive).
Turning to SEC24D isoform 2 (UniProt O94855), the log2 fold change is 0.001 (inactive).
As for SCCPDH (UniProt Q8NBX0), the log2 fold change was 0.185 (inactive).
For the target SEH1L isoform 1 (UniProt Q96EE3), the log2 fold change is -0.012 (inactive).
With RTN4IP1 (UniProt Q8WWV3), the log2 fold change was 0.022 (inactive).
Take RPAP1 (UniProt Q9BWH6): the log2 fold change is 0.001 (inactive).
On to RIOK1 (UniProt Q9BRS2), for which the log2 fold change is 0.4 (active).
Turning to REXO4 (UniProt Q9GZR2), the log2 fold change was -0.033 (inactive).
Turning to RNF181 (UniProt Q9P0P0), the log2 fold change was -0.058 (inactive).
Still for that read-out and setting: for RBMX (UniProt P38159) the value was 0.018 (inactive); for RIOK3 (UniProt O14730), 0.092 (inactive).
Consider RNASEH2B (UniProt Q5TBB1), for which the log2 fold change is 0.024 (inactive).
Regarding SCD (UniProt O00767), the log2 fold change was 0.011 (inactive).
Consider RBM42 (UniProt Q9BTD8), for which the log2 fold change is -0.05 (inactive).
Take RPL37A (UniProt P61513): the log2 fold change is 0.064 (inactive).
Take RPN2 (UniProt P04844): the log2 fold change was -0.049 (inactive).
Still for that read-out and setting: then RRAGA (UniProt Q7L523), with -0.008 (inactive); and RIC1 (UniProt Q4ADV7), with 0.035 (inactive); and RNASEL (UniProt Q05823), with -0.062 (inactive).
Consider RECQL5 (UniProt O94762), for which the log2 fold change is 0.012 (inactive).
QRSL1 (UniProt Q9H0R6): the log2 fold change was 0.116 (inactive).
SBF1 isoform 4 (UniProt O95248): the log2 fold change was -0.029 (inactive).
As to RAP1B (UniProt P61224), the log2 fold change is -0.014 (inactive).
RPS26P11 (UniProt Q5JNZ5): the log2 fold change is -0.046 (inactive).
Turning to RPL8 (UniProt P62917), the log2 fold change is 0.109 (inactive).
Consider RIPK1 (UniProt Q13546), for which the log2 fold change is 0.08 (inactive).
On the same count and under the same terms, then RDX (UniProt P35241), with -0.009 (inactive); and RAB21 (UniProt Q9UL25), with -0.034 (inactive); and RBBP7 isoform 2 (UniProt Q16576), with 0.055 (inactive).
